From PubChem
Shown are actives, neighbours in structure and some others; about 10% of the full set was active somewhere.
BAZ2B inh: qHTS Assay for Inhibitors of BAZ2B; AID 504333, 2011; AlphaScreen BAZ2B-H3K14Ac peptide displacement; hit rate 4.4% among 360,000; Bromodomain adjacent to zinc finger domain protein 2B (Homo sapiens), Q9UIF8; Potency, µM (top dose mostly 114 µM), most hits filed as inhibitors; note: nearly all actives have a fitted effect of over 60% in size
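AlphaScreen luminescence quantifies BAZ2B engagement of H3K14Ac peptide; the protein and biotinylated peptide are both at 50 nM final, buffer PBS pH 7.4 with 0.01% Tween-20, all steps at room temperature.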
HP1b chromo inh: HTS for Inhibitors of HP1-beta Chromodomain Interactions with Methylated Histone Tails | AlphaScreen HP1-beta / biotin-H3K9me3 peptide binding | AID 540317, 2011 | hit rate 0.56% among 390,000 | Chromobox protein homolog 1 (Homo sapiens), P83916 | Potency, µM (doses to about 114 µM), most hits filed as inhibitors; note: nearly all actives have a fitted effect of over 70% in size
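HP1-beta protein (50 nM final) preincubated 30 min at room temperature with biotinylated H3(1-18)K9me3 peptide (50 nM) in PBS pH 7.4, 0.01% Tween-20, then compound added for 30 min. AlphaScreen streptavidin donor/nickel chelate acceptor beads (10 ug/mL final), 30 min dark, luminescence read.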
JMJD2A Tudor: qHTS Assay for Inhibitors of JMJD2A-Tudor Domain. Lysine-specific demethylase 4A (Homo sapiens), O75164. AlphaScreen JMJD2A-Tudor / H3K4me3 peptide binding. Potency, µM (series often up to 114 µM), actives largely listed as inhibitors. hit rate 4.4% among 390,000; note: nearly all actives have a fitted effect of over 50% in size
GLS inhibitor: qHTS for Inhibitors of Glutaminase (GLS); Glutaminase kidney isoform, mitochondrial (Homo sapiens), O94925; hit rate 0.21% among 410,000; GLS enzymatic activity, qHTS titration; Potency, µM (doses to about 45.5 µM), usual class: inhibitors
Target sequence (O94925 whole entry, looked up, canonical isoform): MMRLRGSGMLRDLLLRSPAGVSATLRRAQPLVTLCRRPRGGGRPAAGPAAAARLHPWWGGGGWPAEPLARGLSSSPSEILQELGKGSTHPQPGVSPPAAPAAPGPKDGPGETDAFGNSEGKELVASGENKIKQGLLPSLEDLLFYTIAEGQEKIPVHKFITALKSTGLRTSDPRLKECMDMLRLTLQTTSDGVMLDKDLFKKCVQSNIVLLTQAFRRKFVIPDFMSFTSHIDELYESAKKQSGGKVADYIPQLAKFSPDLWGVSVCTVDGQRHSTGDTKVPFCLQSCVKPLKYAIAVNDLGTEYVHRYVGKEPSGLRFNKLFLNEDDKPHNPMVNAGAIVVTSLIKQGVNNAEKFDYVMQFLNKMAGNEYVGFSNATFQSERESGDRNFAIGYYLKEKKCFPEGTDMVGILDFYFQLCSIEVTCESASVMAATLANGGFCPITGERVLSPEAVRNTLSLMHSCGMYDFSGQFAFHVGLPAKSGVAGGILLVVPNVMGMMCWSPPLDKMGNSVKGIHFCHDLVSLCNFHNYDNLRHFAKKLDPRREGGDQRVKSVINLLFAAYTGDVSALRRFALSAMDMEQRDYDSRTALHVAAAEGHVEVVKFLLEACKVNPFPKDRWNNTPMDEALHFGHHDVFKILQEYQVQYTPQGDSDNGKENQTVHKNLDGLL
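Assay buffer: 45 mM KH2PO4 pH 8.2, 0.02% Tween-20. hKGA acts on L-glutamine (1 mM solution added); product glutamate is reported by an oxidase/peroxidase Amplex Red coupling, with fluorescence taken at baseline and 30 min.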
G9a block: qHTS Assay for Inhibitors of Histone Lysine Methyltransferase G9a; Histone-lysine N-methyltransferase EHMT2 (Homo sapiens), Q96KQ7; G9a H3K9 monomethylation, AlphaScreen, 2 h; Potency, µM (highest dose often 102 µM), most hits filed as inhibitors; hit rate 8.8% among 350,000; note: nearly all actives have a fitted effect of over 75% in size
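Enzyme 20 nM + cpd, 15 min RT; add b-H3K9 pep 500 nM / SAM 20 uM; 2 h RT; anti-H3K9me1 Ab 0.5 ug/mL + SA donor / anti-rabbit acceptor beads 20 ug/mL each, 10 min; AlphaScreen read.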
Large screens that a line does not name were inactive. Calls come from the whole dose curve; as a rule, active = well fitted curve in the direction sought with a large enough effect; inconclusive = small, poorly fitted or top-dose-only effect, or another doubt; inactive = no such curve, though single readings can be large; an effect the other way counts as inactive or inconclusive.

CC(=O)Nc1c([N+](=O)[O-])cc2[nH]c(=O)[nH]c2c1[N+](=O)[O-]	G9a block 32µM
COc1cccc(-n2c(SCC(=O)O)nnc2-c2cccnc2)c1	G9a block 56µM
CCOc1ccc(OCCC(=O)NNC(=O)c2nn(C)c(=O)c3ccccc23)cc1	BAZ2B inh 71µM, JMJD2A Tudor inconclusive, G9a block inconclusive
O=c1c2ccccc2c(C=Nc2ccc(S(=O)(=O)N3CCCCC3)cc2)c(O)n1-c1ccc(Cl)cn1	none
S=c1nc(-c2cccc(Cl)c2)[nH][nH]1	JMJD2A Tudor 2.5µM, G9a block 1.6µM
O=C(Nc1ccccc1C(=O)O)c1cncc(Br)c1	BAZ2B inh inconclusive, JMJD2A Tudor inconclusive, G9a block 4.5µM (no result: GLS inhibitor)
Cc1ccc(C(=O)Nc2sc3c(c2C(=O)O)CCCC3)o1	G9a block inconclusive
Cc1cc(C)c(C)c(OCC(O)CN2CCN(c3ccccn3)CC2)c1 (stereo not given)	BAZ2B inh inconclusive, G9a block 79µM
Cc1cccn2c(=O)c(C=O)c(Sc3ncccn3)nc12	G9a block 39.8µM
COCCCNCCOc1ccccc1-c1ccccc1	JMJD2A Tudor 25.1µM, G9a block 7.94µM
Cc1cccc(Nc2ncc3c(n2)CC(c2ccco2)CC3=O)c1 (stereo not given)	none
COc1ccc(/C=N/N=C2/NC(=O)C(CC(=O)O)S2)cc1OS(=O)(=O)c1ccccc1 (stereo not given)	G9a block inconclusive
O=C(NCc1ccncc1)C(=O)NCC(c1ccco1)N1CCN(c2ccccc2)CC1 (stereo not given)	none (no result: BAZ2B inh)
O=C(C[n+]1ccccc1)N/N=C/c1ccc(Br)cc1	none
CC(=O)Oc1ccc(-c2csc(Nc3cccnc3)n2)cc1	none
CCCCOc1ccc(C(=O)NC)cc1	none
COCCN(C(=O)c1ccc2c(c1)S(=O)(=O)N=C1CCCCCN12)c1c(N)n(CC(C)C)c(=O)[nH]c1=O	none (no result: BAZ2B inh, G9a block)
CCOc1ccc(NC(=O)CSc2nc3nc(C)c(Cc4ccccc4)c(C)n3n2)cc1	none
COc1ccccc1-n1cnnc1SCC(=O)Nc1ccccc1	none
O=C(OC[C@@H](O)CO)c1ccccc1Nc1ccnc2cc(Cl)ccc12	none (no result: BAZ2B inh, HP1b chromo inh, JMJD2A Tudor)
CC(C)C1Nc2ccc(C(=O)N3CCN(c4ccccn4)CC3)cc2NC1=O (stereo not given)	none
Cc1cc(Br)ccc1NC(=S)NCCc1ccccc1	none
Fc1ccc(N=c2ssnc2Cl)c(F)c1	BAZ2B inh 50µM, HP1b chromo inh 5.6µM, JMJD2A Tudor 22µM, GLS inhibitor inconclusive, G9a block 1.6µM
O=C1CN(S(=O)(=O)c2c(F)cccc2F)CCN1S(=O)(=O)c1ccc2c(c1)OCCO2	none (no result: BAZ2B inh, HP1b chromo inh, GLS inhibitor, G9a block)
CCOC(=O)C1CCN(Cc2ccc(F)c(F)c2)CC1	BAZ2B inh inconclusive, HP1b chromo inh inconclusive, JMJD2A Tudor 5.6µM, G9a block 28µM
O=C(COC(=O)c1ccc(O)cc1)Nc1ncc(Cl)cc1Cl	BAZ2B inh 79µM, G9a block inconclusive
COc1ccc(C(C)=NNC(=O)c2cccc(S(=O)(=O)N3CCCC3)c2)cc1	none (no result: BAZ2B inh, G9a block)
CCN(CC)c1ccc(NC(=O)c2ccccc2)cc1S(=O)(=O)Nc1ccccc1OC	HP1b chromo inh inconclusive, JMJD2A Tudor 79.4µM, G9a block 1µM
N#Cc1ccsc1NC(=O)CN1CCN(c2ccc(O)cc2)CC1	HP1b chromo inh inconclusive, JMJD2A Tudor inconclusive, GLS inhibitor inconclusive, G9a block 18µM
COc1ccc(Nc2nccc(-c3ccc(C#N)cc3)n2)cc1	none
COc1ccc(N(CC(=O)N/N=C/c2ccco2)S(=O)(=O)c2ccccc2)cc1	BAZ2B inh inconclusive, HP1b chromo inh inconclusive, JMJD2A Tudor inconclusive, G9a block 50µM
C/C=C/Cn1c(SCc2ccc(C)cc2)nc2c1c(=O)[nH]c(=O)n2C	G9a block 25µM
CCOC(=O)C1CCN(C(=O)C2CCC(=O)N(Cc3cccc(C(F)(F)F)c3)C2)CC1 (stereo not given)	none
CC(=O)Oc1cccc(N2C(=O)c3ccc(C(=O)O)cc3C2=O)c1	none (no result: BAZ2B inh)
CC(C)(C)/C=N/NC(=O)C1CC1	none
O=C(CC(=O)c1cc(Cl)ccc1O)c1ccccc1	none
COc1cccc(C2c3[nH]c4ccccc4c3CCN2C(=O)c2ccccc2F)c1OC (stereo not given)	BAZ2B inh inconclusive, JMJD2A Tudor inconclusive (no result: G9a block)
COc1ccc(/C=C2/SC(=O)N(CCC(=O)Nc3ccc(S(=O)(=O)Nc4nccs4)cc3)C2=O)cc1	G9a block inconclusive
CCCNC(=S)Nc1ccc(S(N)(=O)=O)cc1	none
Cc1ccc(-n2c(COCC(=O)O)nc3cccnc32)cc1	none
CC(C)c1ccc(NC2CCCN(C(=O)c3cccs3)C2)cc1 (stereo not given)	BAZ2B inh inconclusive, G9a block 50µM
C/C(Cc1ccccc1)=N/NC(=O)CCCC(=O)N/N=C(/C)Cc1ccccc1	none
C(=N\NC1=NCCN1)/c1ccncc1	BAZ2B inh inconclusive, JMJD2A Tudor inconclusive, G9a block 40µM
c1csc(CNc2ccc3c(c2)OCCO3)c1	BAZ2B inh 50µM, JMJD2A Tudor inconclusive, G9a block 3.5µM
CC(C)NS(=O)(=O)c1ccc(OCC(=O)N2CCc3ccccc3C2)cc1	none
O=C(NCCC1=CCCCC1)C(=O)NCc1ccccc1Cl	none
Oc1ccccc1Nc1ccccn1	GLS inhibitor 13µM, G9a block inconclusive
COC(=O)N/N=C/c1cccs1	none
CCOCCCNCc1cccc(OCc2ccc(F)cc2)c1	none
Cc1sc2ncn(CC(=O)N(C)C3CCCCC3)c(=O)c2c1C	G9a block 39.8µM
CCN1CCN(C(=O)c2cc(S(=O)(=O)Nc3ccc(S(C)(=O)=O)cc3)ccc2Cl)CC1	G9a block 50µM
COc1cc2[nH]c3c(Cl)ncnc3c2cc1OC	BAZ2B inh 45µM, G9a block inconclusive
CCOC(=O)c1c(NC(=O)c2noc3c2CC(C(C)(C)C)CC3)sc2c1CCCC2 (stereo not given)	HP1b chromo inh inconclusive, JMJD2A Tudor 79µM, G9a block 2µM
CC(C)N(Cc1ccccc1)C(=S)Nc1ccc(F)cc1	none (no result: BAZ2B inh)
O=C(CNCCc1ccc(F)cc1)Nc1cc(F)ccc1F	BAZ2B inh 20µM, JMJD2A Tudor 28µM, G9a block inconclusive
